Screening results: PubChem BioAssay, National Center for Advancing Translational Sciences (NCATS)
A selection: hits, their analogues and other compounds. The true share with any hit is near 2.2%.
HepG2 tox – counter-screen for TGF-b inhibitors: cytotoxicity in HepG2 cells; HepG2 CAGA-GFP viability, ATP luminescence, 18 h; Potency, µM (doses to about 46.1 µM), inactives show top-dose activity change, negative = cytotoxicity, usual class: cytotoxic; 410,000 compounds, 0.76% hits; AID 588856; note: potency is the fitted concentration of half-maximal effect
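HepG2 CAGA-GFP cells (1000/well, DMEM with 1% FBS) received compound, then TGF-beta at 500 pg/mL final, and were incubated 18 hours at 37 degrees C. Viability was read by CellTiter-Glo luminescence. Media-only wells were set as complete cell-killing and DMSO as no toxicity.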
S2 tox – viability counter-screen for ATXN expression inhibitors. S2 cells (HEK-293 line with an ATXN2-luciferase reporter) viability, CellTiter-Fluor protease fluorescence, 24 h. Potency, µM (titrated, usually from 56.7 µM), most hits filed as cytotoxic. 400,000 compounds, 0.49% hits. AID 651635; note: potency is the fitted concentration of half-maximal effect; nearly all actives have a fitted effect of over 40% in size
LDHA inh – inhibitors of human lactate dehydrogenase A; P00338; 480,000 compounds, 0.15% hits; AID 1347041; purified LDHA, NADH/diaphorase-resazurin fluorescence; hits give low values; activity change, % (values are at about 110 or 230 µM); in the data active = activity change below about -30%; inconclusive = mostly about -25% to -30%;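 note: plate controls were DMSO wells for no effect and wells without enzyme for full effect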
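Resorufin fluorescence (ex540/em590), read at 0 and 20 min after diaphorase/resazurin addition, reports the NADH left after a 5 min room-temperature reaction of 2 nM human LDH5 with 0.06 mM NADH and 0.2 mM pyruvate.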
TGFb SMAD3 inh – TGF-b pathway inhibition. Potency, µM (top dose mostly 46.1 µM), without a hit: at the top dose activity, negative = inhibition, hits mostly inhibitors. HepG2 CAGA-GFP TGF-b/SMAD3 reporter, GFP fluorescence, 18 h; TGF-beta stimulated, 500 pg/mL final. 410,000 compounds, 1.2% hits; note: potency is the fitted concentration of half-maximal effect; % is set by controls: 0 for no effect and ±100 for the full control effect; nearly all actives have a fitted effect of over 65% in size
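Read-out: total well GFP (ex488/em500-530) summed from mean per-cell fluorescence. Cells: HEPG2 CAGA-GFP, 1% FBS DMEM, 18 h at 37 degrees C with 500 pg/mL final TGF-beta. Unstimulated wells served as the full-inhibition control; stimulated DMSO wells = 0%.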
mIDH1 inhibitor – blocks human mutant IDH1 R132H enzyme | O75874 | IDH1-R132H enzyme, NADPH consumption, diaphorase/resazurin fluorescence | Potency, µM (titrated, usually from 76.6 µM), inactives show at the highest dose activity change, negative = inhibition, actives largely listed as inhibitors | 390,000 compounds, 0.093% hits | AID 602179; note: potency is the fitted concentration of half-maximal effect; % is set by controls: 0 for no effect and ±100 for the full control effect; nearly all actives have a fitted effect of over 65% in size
Target sequence (O75874 whole entry R132H, stated change not applied): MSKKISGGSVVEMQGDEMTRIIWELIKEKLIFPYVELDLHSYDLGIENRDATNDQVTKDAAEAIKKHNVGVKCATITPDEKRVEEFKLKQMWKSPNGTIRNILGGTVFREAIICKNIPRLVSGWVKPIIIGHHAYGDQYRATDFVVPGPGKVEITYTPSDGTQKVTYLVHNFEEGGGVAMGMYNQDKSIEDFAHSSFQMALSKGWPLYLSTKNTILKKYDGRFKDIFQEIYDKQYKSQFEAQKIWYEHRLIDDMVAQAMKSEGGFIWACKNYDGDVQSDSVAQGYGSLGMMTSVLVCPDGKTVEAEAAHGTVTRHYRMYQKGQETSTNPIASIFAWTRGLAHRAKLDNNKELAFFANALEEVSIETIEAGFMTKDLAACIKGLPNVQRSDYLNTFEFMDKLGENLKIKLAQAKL
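IDH1-R132H (0.5 ug/mL) preincubated 30 min with compound, then NADPH (0.016 mM) and alpha-KG (2 mM) added; 80 min at RT, pH 7.5. Remaining NADPH coupled via diaphorase/resazurin to fluorescence (540/590 nm); concentration-response curves normalized to no-enzyme control.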
ATXN2 expr inh – inhibitors of ATXN2 expression; Potency, µM (top dose mostly 57 µM), for inactives: top-dose activity change, negative = inhibition, most hits filed as inhibitors; HEK-293 ATXN2-luciferase reporter, luminescence, 24 h; 360,000 compounds, 0.72% hits; AID 1745845; note: potency is the fitted concentration of half-maximal effect; % is set by controls: 0 for no effect and ±100 for the full control effect; nearly all actives have a fitted effect of over 55% in size
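ATXN2-luciferase reporter cells (luciferase flanked by upstream and downstream ATXN2 gene portions) were treated 24 h at 37 °C with compounds at up to 57 uM. SteadyGlo luminescence gave expression; GF-AFC fluorescence gave viability.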
Resorufin autofl – interferes with resorufin fluorescence in IDH1 counter-screen. inhibition of signal, % at 51.2 µM. AID 623980. 750 tested, under 10 active. shares compounds with mIDH1 inhibitor. Resorufin detection reagent fluorescence interference, cell-free;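 note: 0% = wells with normal resorufin and full inhibition = wells lacking resorufin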
IDH1 WT – wild-type IDH1 (human) inhibition counterscreen. shares compounds with mIDH1 inhibitor. WT IDH1 enzyme, NADPH diaphorase/resazurin fluorescence. Potency, µM (doses to about 115 µM), without a hit: at the highest dose activity change, negative = inhibition, hits mostly inhibitors. 750 compounds, 9% hits. AID 623995;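 note: potency is the fitted concentration of half-maximal effect; 0% = full WT IDH1 enzyme control and full inhibition = no enzyme wells; nearly all actives have a fitted effect of over 55% in size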
Target sequence (O75874 whole entry, looked up): as the sequence (O75874 whole entry R132H, stated change not applied) above, with H132R counted along it
IDH1 R132H conf – mutant IDH1 (human) inhibition, confirmed; Potency, µM (titrated, usually from 76.6 µM), inactives show at the top dose activity change, negative = inhibition, usual class: inhibitors; 750 compounds, 83% hits; IDH1 R132H enzyme, NADPH diaphorase/resazurin fluorescence; shares compounds with mIDH1 inhibitor; AID 624002; note: potency is the fitted concentration of half-maximal effect; nearly all actives have a fitted effect of over 50% in size
* marks the source's active call; other numbers are inactive results; i = inactive; ? = inconclusive; / = not tested or not shown. Unless noted, calls come from the whole dose curve; as a rule, active = well fitted curve in the direction sought with a large enough effect; inconclusive = small, poorly fitted or top-dose-only effect, or another doubt; inactive = no such curve, though single readings can be large; an effect the other way counts as inactive or inconclusive.

SMILES	HepG2 tox	S2 tox	LDHA inh	TGFb SMAD3 inh	mIDH1 inhibitor	ATXN2 expr inh	Resorufin autofl	IDH1 WT	IDH1 R132H conf
O=c1cc(-c2cccc(F)c2)oc2ccccc12	-3.4%	i	-2.0	11.9%	3.9%	21.4%	/	/	/
O=c1[nH]c(CSc2nnc(-c3ccccc3)n2-c2ccccc2)nc2ccccc12	-34.3%	i	4.3	-7.6%	-16.6%	-6.4%	/	/	/
COc1ccc(OC)c(CN2CCN(c3cccc(C)c3C)CC2)c1	/	/	-5.3	/	/	/	/	/	/
CC(=O)[C@@]1(O)CC[C@H]2[C@@H]3C[C@H](C)C4=CC(=O)CC[C@]4(C)[C@H]3CC[C@@]21C	-64.8%	i	-7.3	-12.1%	5.2%	-5.7%	/	/	/
CCOC(=O)c1ccccc1NC(=O)c1cn(CC(C)C)c(=O)c2cc(OC)c(OC)cc12	5.9%	i	-1.5	-0.4%	44.7µM*	10.3%	-7.1	0.7%	14.1µM*
COC1=Nc2ccccc2N2CCN=C12	-18.2%	i	-5.1	1.0%	/	-2.6%	/	/	/
CCN(C(=O)c1cc2c(=O)n(CC)c3ccccc3c2s1)c1cccc(C)c1	/	/	3.7	/	/	/	/	/	/
CCCCC(C(=O)NC1CCCC1)N(C(=O)c1snc(C(N)=O)c1N)c1ccc(C)cc1 (configuration not stated)	1.1%	i	-6.4	-1.3%	?	-6.3%	-4.3	-0.4%	?
CC(=O)NC(c1ccc(Cl)cc1)c1ccc2cccnc2c1O (configuration not stated)	-17.8%	?	8.2	?	-19.3%	/	/	/	/
CCOC(=O)[C@@H]1[C@H]2COc3ccc(Br)cc3[C@H]2N2C(=O)N(c3ccc(Br)cc3)C(=O)[C@]12C	-14.9%	i	0.0	-23.9%	0.3%	6.5%	/	/	/
Cc1cccc(-n2c(N)cc(=O)nc2SCC(=O)Nc2ccc(F)cc2)c1C	21.7%	i	-2.8	-0.3%	0.5%	11.2%	/	/	/
O=C1CCCC2=C1C(c1ccc(O)c(Br)c1)C1=C(CCCC1=O)N2c1ccccc1	-17.2%	i	-4.3	-14.5%	?	1.5%	6.5	11.0%	?
COc1cc(Br)cc(/C=N/N(CCO)C2=NS(=O)(=O)c3ccccc32)c1OC	-23.4%	i	-5.0	?	13.1µM*	0.7%	-6.8	-0.4%	25.1µM*
C=C1CC2(CC(c3ccccc3)OC(c3ccccc3)C2)OC1=O (configuration not stated)	11.2µM*	/	-3.3	?	58.5µM*	?	2.5	?	22.4µM*
CC(=O)N(C(C)=O)N1C(=O)/C(=C/c2ccc(Cl)cc2)SC1=S	-35.8%	?	?	15.8µM*	?	?	7.1	-19.2%	50.1µM*
COc1ccc(/C=C/C(=O)NC(=S)Nc2ccc(S(=O)(=O)Nc3cc(OC)ncn3)cc2)cc1	1.2%	i	-9.3	11.4%	?	0.0%	7.3	39.8µM*	5.01µM*
C=C1CC2C(CCC3(C)C2CCC3(O)C(C)=O)C2(C)CCC(=O)C=C12 (configuration not stated)	7.6%	?	-4.0	-25.5%	22.4µM*	-25.3%	1.6	35.5µM*	11.2µM*
COc1cccc(Nc2nc3c(S(=O)(=O)c4cc(C)ccc4C)nnn3c3ccsc23)c1	-11.3%	/	-9.7	-0.3%	?	/	1.2	-0.1%	?
Nc1nc(-c2ccc(Oc3ccccc3)cc2)cs1	-15.5%	i	1.7	-18.4%	8.9%	/	/	/	/
CC(C)C[C@H](NC(=O)c1[nH]cnc1C(=O)N[C@@H](C)c1ccccc1)C(=O)OC(C)(C)C	-58.9%	25.1µM*	4.5	?	17.8µM*	?	6.6	-14.1%	20µM*
COc1ccc(C)cc1N(C(=O)c1snc(C(N)=O)c1N)C(C(=O)NC1CCCCC1)c1ccc(C)o1 (configuration not stated)	6.2%	i	-2.1	?	?	-6.1%	-2.6	1.7%	14.1µM*
Cc1ccc2c(c1)-c1ccccc1C2=O	/	/	5.0	/	/	/	/	/	/
CC(C)c1ccc(NC(=O)C(c2ccccc2)N(Cc2ccco2)C(=O)CC2NC(=O)NC2=O)cc1 (configuration not stated)	9.4%	i	-7.6	?	?	-4.2%	-3.9	4.9%	?
CCCNc1c(NC(=O)Nc2cc(OC)cc(OC)c2)c(=O)oc2ccccc12	/	/	27.0	/	/	/	/	/	/
COc1ccc(/C=C/c2c(-c3ccc(OC)cc3)oc3ccc(-c4ccc(OC)cc4)cc23)cc1	14.9%	i	1.7	15.6%	8.7%	-1.5%	/	/	/
SMILES	HepG2 tox	S2 tox	LDHA inh	TGFb SMAD3 inh	mIDH1 inhibitor	ATXN2 expr inh	Resorufin autofl	IDH1 WT	IDH1 R132H conf
O=C(CN1CCN(Cc2ccccc2)CC1)N/N=C/c1ccccc1F	-0.5%	i	-0.1	27.5%	2.2%	-7.8%	/	/	/
COc1ccc(-c2nn3c(-c4ccccc4C)nnc3c3ccccc23)cc1	-105.3%	/	-2.5	?	?	/	-2.0	2.1%	22.4µM*
O=C(CCc1c[nH]c2ccccc12)N1CCN(CC(=O)N2CCCC2)CC1	/	/	1.3	/	/	/	/	/	/
Nc1nc(Nc2cccc(F)c2)nc(NCc2ccco2)c1[N+](=O)[O-]	-23.8%	i	-3.2	?	?	-4.5%	-4.5	3.8%	31.6µM*
COc1cccc(N=NC2C(=O)N(C(N)=S)N=C2C)c1 (configuration not stated)	4.5%	i	9.1	1.3%	?	73.9%	2.5	1.5%	-7.8%
Nc1nc(SCC(=O)Nc2ccc3c(c2)CCC3)n[nH]1	-26.0%	i	-2.1	-9.6%	1.8%	6.8%	/	/	/
O=C(COc1ccccc1-c1ccccc1)NCCN1C(=O)S/C(=C\c2cccnc2)C1=O	-18.5%	i	0.5	0.0%	46.5µM*	-0.9%	-3.1	-11.2%	28.2µM*
COc1ccc(CCN(C(=O)c2snc(C(N)=O)c2N)C(C)C(=O)NC2CCCCC2)cc1OC (configuration not stated)	0.9%	i	0.0	7.2%	4.4%	4.7%	/	/	/
